This note sets out measurements from PubChem BioAssay (Tox21).

Molecules are shown by their SMILES. Active and inactive are the calls of the source. Where a call stands in place of a potency, no number is given. Unless noted, calls come from the whole dose curve; as a rule, active = well fitted activation curve with a large enough effect in the repeat runs; inconclusive = weak or mixed curves; inactive = flat fitted curve, though single readings scatter.

Gonadotropin-releasing hormone receptor (Homo sapiens), sequence (P30968 whole entry, looked up): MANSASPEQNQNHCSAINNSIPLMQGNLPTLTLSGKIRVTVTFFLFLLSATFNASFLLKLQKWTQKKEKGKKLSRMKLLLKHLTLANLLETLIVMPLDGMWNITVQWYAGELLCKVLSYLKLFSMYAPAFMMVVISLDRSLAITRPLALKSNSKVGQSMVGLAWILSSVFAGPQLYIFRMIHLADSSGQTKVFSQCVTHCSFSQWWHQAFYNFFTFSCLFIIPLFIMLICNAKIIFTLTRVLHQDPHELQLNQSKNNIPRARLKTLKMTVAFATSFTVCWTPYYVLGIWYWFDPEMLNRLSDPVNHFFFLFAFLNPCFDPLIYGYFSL

The first assay deals with Gonadotropin-releasing hormone receptor (Homo sapiens) (UniProt P30968). The assay can be described thus: Human gonadotropin-releasing hormone receptor (GnRHR) small molecule agonists, calcium flux assay in GnRHR-HEK293 cells (AID 1920063; calls by dose curve; note: nearly all actives have a fitted effect of over 35% in size). The conditions noted are these: calcium flux fluorescence, agonist mode; series mostly up to 57.6 µM. In short, it runs like this:
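Calcium flux, agonist mode, human GnRHR stably integrated in HEK293; dye 1 h at 37 C before compound; Ex/Em=480/540 kinetic read, 3 min; 15 concentrations, triplicate.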
(A change in cytosolic calcium serves as a functional read-out for many receptors and channels.)
For `CC(C)(Oc1ccc(C2CC2(Cl)Cl)cc1)C(=O)O` (stereo not given), the Potency result is “inactive”.

Regarding `OC[C@@H](O)[C@@H](O)[C@H](O)[C@@H](O)CO`, the Potency entry was “inactive”.

As for `OC(Cn1cncn1)(Cn1cncn1)c1ccc(F)cc1F`, the Potency result is “inactive”. Still for that read-out and setting: as for `OCCO`, the entry is “inactive”. `NS(=O)(=O)c1cc2c(cc1Cl)NCNS2(=O)=O`: the Potency result was “inactive”. On the same count and under the same terms, the result for `O=C(O)Cc1ccccc1Nc1c(Cl)cccc1Cl` reads “inactive”; that for `CC(C)(C#N)c1cc(Cn2cncn2)cc(C(C)(C)C#N)c1`, “inactive”; that for `C[C@]12CC[C@@H]3c4ccc(O)cc4CC[C@H]3[C@@H]1C[C@@H](O)[C@@H]2O`, “inactive”.

Regarding `CC[C@H](C)C(=O)O[C@H]1C[C@@H](C)C=C2C=C[C@H](C)[C@H](CC[C@@H]3C[C@@H](O)CC(=O)O3)[C@H]21`, the Potency entry is “inactive”. For the molecule `Cc1nnc(NS(=O)(=O)c2ccc(N)cc2)s1`, the Potency result is “inactive”. Turning to `NC(=O)c1ccccc1O`, the Potency entry was “inactive”.

On to `CC(C)Cc1ccc(C(C)C(=O)O)cc1` (stereo not given), for which the Potency result was “inactive”.

`CC(C)(Oc1ccc(Cl)cc1)C(=O)O`: the Potency entry is “inactive”. With `COc1ccccc1OCC(O)CO` (stereo not given), the Potency entry was “inactive”. On to `NC(=O)c1cccnc1`, for which the Potency entry was “inactive”. Regarding `CC(=O)[C@@]1(O)CC[C@H]2[C@@H]3C[C@H](C)C4=CC(=O)C=C[C@]4(C)[C@@]3(F)[C@@H](O)C[C@@]21C`, the Potency result was “inactive”. `CC(=O)Nc1nnc(S(N)(=O)=O)s1`: the Potency result was “inactive”. As to `NNCCc1ccccc1`, the Potency result was “inactive”. Take `CCOC(N)=O`: the Potency result is “inactive”. As for `CCCCCCc1ccc(O)cc1O`, the Potency entry was “inactive”.

The target of the next assay is KiSS-1 receptor (Homo sapiens) (UniProt Q969F8). Kind of assay: Human kisspeptin (KISS1R) small molecule agonists, calcium flux assay in KISS1R-HEK293 cells (AID 1920064). The following applies: KISS1R-HEK293, calcium flux fluorescence, agonist; series mostly up to 76.8 µM. In a few lines: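 Triplicate 15-concentration series were applied to dye-loaded human KISS1R HEK293 cells, and agonist-evoked calcium fluorescence was captured for 3 min.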
KiSS-1 receptor (Homo sapiens), sequence (Q969F8 whole entry, looked up): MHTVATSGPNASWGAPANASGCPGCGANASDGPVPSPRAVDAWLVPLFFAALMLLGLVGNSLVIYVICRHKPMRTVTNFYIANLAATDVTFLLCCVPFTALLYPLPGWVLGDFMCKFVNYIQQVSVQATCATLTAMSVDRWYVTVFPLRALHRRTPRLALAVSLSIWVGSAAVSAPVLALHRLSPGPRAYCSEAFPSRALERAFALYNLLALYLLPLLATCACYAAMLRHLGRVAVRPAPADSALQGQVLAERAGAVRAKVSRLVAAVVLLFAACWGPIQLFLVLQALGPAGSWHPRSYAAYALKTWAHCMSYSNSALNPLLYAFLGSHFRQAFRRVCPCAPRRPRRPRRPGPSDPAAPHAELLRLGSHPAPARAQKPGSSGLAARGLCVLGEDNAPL
`O=C1O[C@H]([C@H](O)CO)C(O)=C1O`: the Potency result was “inactive”. On to `COC(=O)c1ccc(O)cc1`, for which the Potency result was “inactive”. As for `S=c1nc[nH]c2nc[nH]c12`, the Potency result is “inactive”. Still for that read-out and setting: as for `C[C@]12CCC(=O)C=C1CC[C@@H]1[C@@H]2C(=O)C[C@@]2(C)[C@H]1CC[C@]2(O)C(=O)CO`, the entry is “inactive”; as for `C/C=C/C(=O)N(CC)c1ccccc1C`, “inactive”; as for `O=c1c(-c2ccc(O)cc2)coc2cc(O)cc(O)c12`, “inactive”. `CN(N=O)C(=O)N[C@@H]1[C@@H](O)[C@H](O)[C@@H](CO)O[C@@H]1O`: the Potency entry is “inactive”. The same measure, in the same setting: as for `CCCCC1C(=O)N(c2ccccc2)N(c2ccccc2)C1=O`, the entry is “inactive”; as for `CC12CCC(CC1)C(C)(C)O2`, “inactive”. Still for that read-out and setting: the result for `OC[C@@H](O)[C@@H](O)[C@H](O)[C@H](O)CO` reads “inactive”; that for `CCCN(CCC)S(=O)(=O)c1ccc(C(=O)O)cc1`, “inactive”; that for `Cc1ncc([N+](=O)[O-])n1CCO`, “inactive”. For the molecule `CCCCOC(=O)c1ccc(N)cc1`, the Potency result is “inactive”.

Take `C#C[C@]1(O)CC[C@H]2[C@@H]3CCC4=CC(=O)CC[C@@H]4[C@H]3CC[C@@]21CC`: the Potency entry was “inactive”. Turning to `c1ccc2c(c1)c1cccc3ccc4cccc2c4c31`, the Potency result is “inactive”. Regarding `CC1(C)O[C@@H]2C[C@H]3[C@@H]4C[C@H](F)C5=CC(=O)CC[C@]5(C)[C@H]4[C@@H](O)C[C@]3(C)[C@]2(C(=O)CO)O1`, the Potency result is “inactive”. In the case of `CC(C)=CCC/C(C)=C/CO`, the Potency entry is “inactive”. `CN1C(C(=O)Nc2ccccn2)=C(O)c2ccccc2S1(=O)=O`: the Potency entry was “inactive”. In the case of `Cc1noc(NS(=O)(=O)c2ccc(N)cc2)c1C`, the Potency result is “inactive”. With `Cc1cc(=O)n(-c2ccccc2)n1C`, the Potency result was “inactive”. For the molecule `CC(C)(Oc1ccc(C2CC2(Cl)Cl)cc1)C(=O)O` (stereo not given), the Potency result is “inactive”. With `OC[C@@H](O)[C@@H](O)[C@H](O)[C@@H](O)CO`, the Potency entry is “inactive”.

For the molecule `OC(Cn1cncn1)(Cn1cncn1)c1ccc(F)cc1F`, the Potency result is “inactive”.

Take `OCCO`: the Potency result was “inactive”.

Consider `NS(=O)(=O)c1cc2c(cc1Cl)NCNS2(=O)=O`, for which the Potency entry was “inactive”. For `O=C(O)Cc1ccccc1Nc1c(Cl)cccc1Cl`, the Potency entry is “inactive”.

Take `CC(C)(C#N)c1cc(Cn2cncn2)cc(C(C)(C)C#N)c1`: the Potency result was “inactive”. With `C[C@]12CC[C@@H]3c4ccc(O)cc4CC[C@H]3[C@@H]1C[C@@H](O)[C@@H]2O`, the Potency result is “inactive”. In the case of `CC[C@H](C)C(=O)O[C@H]1C[C@@H](C)C=C2C=C[C@H](C)[C@H](CC[C@@H]3C[C@@H](O)CC(=O)O3)[C@H]21`, the Potency result is “inactive”. As to `Cc1nnc(NS(=O)(=O)c2ccc(N)cc2)s1`, the Potency result is “inactive”.

Consider `NC(=O)c1ccccc1O`, for which the Potency entry is “inactive”. As for `CC(C)Cc1ccc(C(C)C(=O)O)cc1` (stereo not given), the Potency entry was “inactive”. Consider `CC(C)(Oc1ccc(Cl)cc1)C(=O)O`, for which the Potency result is “inactive”. In the case of `COc1ccccc1OCC(O)CO` (stereo not given), the Potency result is “inactive”. As to `NC(=O)c1cccnc1`, the Potency result was “inactive”. On to `CC(=O)[C@@]1(O)CC[C@H]2[C@@H]3C[C@H](C)C4=CC(=O)C=C[C@]4(C)[C@@]3(F)[C@@H](O)C[C@@]21C`, for which the Potency result is “inactive”. As for `CC(=O)Nc1nnc(S(N)(=O)=O)s1`, the Potency result was “inactive”.

`NNCCc1ccccc1`: the Potency entry was “inactive”.

Regarding `CCOC(N)=O`, the Potency result is “inactive”. As for `CCCCCCc1ccc(O)cc1O`, the Potency result is “inactive”.
